# Shiga inhibitor = A qHTS for Small Molecule Inhibitors of Shiga Toxin | Vero cells, Shiga toxin protein synthesis inhibition reporter | inhibition, % at 38.7 µM | hit rate 9.2% among 290,000 | AID 2315, 2010; in the data active = inhibition mostly above about 28%, no sharp cut-off; inactive = mostly below about 43%; also: 0% is about no effect
# HCMV antiviral = qHTS Assay for inhibitors of the human cytomegalovirus (HCMV); HFF cells, HCMV-luciferase reporter, 72 h; stronger effect = lower value; activity change, negative = inhibition, % at 57.5 µM; hit rate 4.5% among 410,000; in the data active = activity change below about -60%; inconclusive = no clear call, values can overlap the other calls; inactive = above about -39%; also: % is scaled to controls: 0 for no effect and ±100 for the full control effect
#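 Two compound doses tested in HFFs infected with HCMV-luciferase, MOI 1 PFU/cell, 72 h at 37C. Lysate luminescence read with OneGlo; data normalized against buffer-only and 10uM Salinomycin inhibitor controls.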
# HCV inh = qHTS Assay for Inhibitors of Hepatitis C Virus (HCV). hit rate 3.4% among 340,000. Huh7.5.1 HCVcc-Cre infection, luciferase reporter, 44 h. Potency, µM (doses to about 41.8 µM), for the others: top-dose activity change, negative = inhibition, hits mostly inhibitors. AID 651820, 2012; also: potency is read from the fitted curve at half-maximal effect; % is scaled to controls: 0 for no effect and ±100 for the full control effect
#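 Cells (1,000/well) were plated 4 h before compound, then infected with HCVcc-Cre virus (~0.5 moi). After 44 h further culture, infection was read as luciferase luminescence following a 15 min substrate incubation at room temperature.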
# Pf growth 96h = Primary qHTS for delayed death inhibitors of the malarial parasite plastid, 96 hour incubation. hit rate 6.9% among 320,000. P. falciparum luciferase reporter growth, 96 h. AID 504834, 2011. Potency, µM (top dose mostly 28.7 µM), without a hit: at the highest dose activity change, negative = inhibition, hits mostly inhibitors; also: potency is read from the fitted curve at half-maximal effect; % is scaled to controls: 0 for no effect and ±100 for the full control effect
#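 Two-generation exposure (96 h) targets delayed-death phenotype. Reporter parasites carrying integrated firefly luciferase, in red cells at 2% hematocrit and 0.05% parasitemia final, kept at 37 C, 5% CO2; luminescence loss indicates inhibition.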
# Pf growth 48h = Primary qHTS for delayed death inhibitors of the malarial parasite plastid, 48 hour incubation; hit rate 5.9% among 310,000; P. falciparum luciferase growth in erythrocytes, 48 h; Potency, µM (doses to about 28.7 µM), without a hit: top-dose activity change, negative = inhibition, usual class: inhibitors; also: potency is read from the fitted curve at half-maximal effect; % is scaled to controls: 0 for no effect and ±100 for the full control effect
#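 A one-generation exposure of luciferase-tagged malaria parasites in RPMI 1640/Albumax erythrocyte culture, 37 C and 5% CO2. Inhibition is inferred from decreased luminescence after adding detection reagent.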
# Cycloheximide cs = Cycloheximide Counterscreen for Small Molecule Inhibitors of Shiga Toxin; cell reporter, cycloheximide protein synthesis inhibition counterscreen; max response, %; hit rate 12% among 300,000; AID 2314, 2010; in the data active = max response mostly above about 13%, no sharp cut-off; inactive = mostly below about 14%; also: read at 38.3 µM for the half of the compounds with a filed dose; 0% is about no effect
# * marks the source's active call; other numbers are inactive results; ? = inconclusive; . = no result given; + = active, no number. Hits are enriched below; roughly 21% of the tested compounds scored in any of these assays. Unless noted, calls follow the shape of the dose curve; as a rule, active = well fitted inhibition curve with a large enough effect; inconclusive = small, poorly fitted or top-dose-only effect, or another doubt; inactive = no such curve, though single readings can be large or run the other way.
SMILES,Shiga inhibitor,HCMV antiviral,HCV inh,Pf growth 96h,Pf growth 48h,Cycloheximide cs
Cc1nc(N2CCOCC2)c2c(C(=O)Nc3cccc(C(F)(F)F)c3)c(C)oc2n1,.,-27,.,.,.,.
CCOc1ccc2cc(C(=O)c3ccccc3)c(=O)oc2c1,+,56,1%,0%,130%,33*
O=C(CSc1ccccn1)Nc1cccc(S(=O)(=O)N2CCCC2)c1,.,18,-25%,?,-29%,.
COC(=O)NNC(=O)c1ccc(Cl)cc1Cl,7,35,11%,-11%,17%,-2
N#Cc1ccc(C(=O)N(Cc2ccco2)c2c(N)n(Cc3ccccc3)c(=O)[nH]c2=O)cc1,.,-5,4%,?,2%,.
COc1ccc(N/C=C/C(=O)c2ccc(C)cc2)c([N+](=O)[O-])c1,.,31,11%,.,.,.
O=C(NCc1ccccn1)C1(C(F)(F)F)C/C(=C\Cc2ccccc2)CCCO1 (stereo not given),2,.,.,.,.,17
O=c1c(F)cn(C2CCCO2)c(=O)n1Cc1c(Cl)cccc1Cl (stereo not given),15,-11,.,13µM*,.,-2
CCN(CC)CC(=O)N1CCCC(C(=O)c2ccccc2OC)C1 (stereo not given),25,-28,8%,?,1%,11
CCOC(=O)c1ccc(C(=O)OCC)c(NC(=S)Nc2ccc([N+](=O)[O-])cc2OC)c1,67*,-6,?,2.9µM*,34%,69*
CCN(CC)S(=O)(=O)c1cc(OC)c(Cl)cc1Cl,-2,-10,-6%,-18%,.,28*
COC(=O)c1ccc(NC(=O)Nc2ccc(F)c(Cl)c2)cc1,49*,35,11µM*,-60%,.,28*
COc1ccc(Nc2nccc(-c3ccc([N+](=O)[O-])cc3)n2)cc1,3,?,?,-26%,0%,0
Cc1ccccc1-c1nc2cc(N)ccc2o1,87*,140,?,56%,134%,55*
CC1CC(c2ccccc2)=Nc2ccccc2N1 (stereo not given),54*,15,-10%,25%,40%,46*
CCc1nn(CC(=O)N(C)Cc2ccccc2)c(=O)c2cc3sccc3n12,.,3,.,.,.,.
CCOc1cccc(-c2nc3ccccc3c(=O)o2)c1,.,84,.,.,.,.
Cc1cc(C)c(NC(=S)N2CCC(N(C)CC3CCCO3)CC2)c(C)c1 (stereo not given),-4,-72*,10%,.,9%,-4
CC(/C=C/c1ccccc1)=N/NC(=O)C(O)c1ccccc1 (stereo not given),45*,?,-9%,-18%,31%,10
N#Cc1ccccc1Cn1c(=O)n(CCC(=O)NCc2ccco2)c(=O)c2ccccc21,-13,-15,1%,?,-23%,-5
O=C1c2ccccc2C(Nc2cccnc2)N1Cc1ccccc1 (stereo not given),-20,63,-6%,10µM*,.,-5
COc1ccc(N/N=C(/C(N)=O)C2=NC(C)(C)Cc3ccccc32)cc1,16,-92*,?,?,?,-1
COc1ccc(S(=O)(=O)NCC2CCC(C(=O)NCc3ccc(F)cc3)CC2)cc1 (stereo not given),-4,-18,-15%,-1%,12%,-1
C=CCSC1=C(C#N)C(c2ccccc2Cl)C(C(=O)c2cccs2)C(O)(C(F)(F)F)N1 (stereo not given),-9,-70*,?,?,20%,-1
Nc1ccc2oc(-c3ccc4nc[nH]c4c3)nc2c1,27,86,?,?,-72%,16*
SMILES,Shiga inhibitor,HCMV antiviral,HCV inh,Pf growth 96h,Pf growth 48h,Cycloheximide cs
O=c1c(-c2ccc(Cl)cc2)c[nH]n1-c1ccccc1,78*,14,9%,13µM*,8.3µM*,25*
C=CCOc1cccc(/C=C/c2nc3ccccc3c(=O)[nH]2)c1,71*,85,6%,-69%,.,41*
Cc1ccccc1-c1nnn(Cc2ccc(-c3nn[nH]n3)cc2)n1,21,-3,17%,?,24%,3
COc1ccccc1C(=O)Oc1c(Sc2ccccc2)c(C)nn1C(C)(C)C,.,27,.,.,.,.
Cc1ccc(Oc2ccc(-c3nc(N)nc(N)n3)cc2)cc1,29,-26,-28%,-6%,82%,12*
Cn1nnnc1SCC(=O)Nc1ccc(Oc2ccc(Cl)cc2)cc1,-6,19,?,.,-6%,-4
CNC(=O)c1c(NC(=O)c2ccc(S(=O)(=O)N3CCCCC3C)cc2)sc2c1CCN(C)C2 (stereo not given),-5,6,-15%,10µM*,?,-4
COc1ccc2nc(NC(=O)c3ccc4ncsc4c3)sc2c1,70*,.,?,10%,.,56*
CCCS(=O)(=O)c1nc(S(=O)(=O)c2ccc(C)cc2)c(N2CCc3ccccc3C2)s1,7,?,?,?,2.3µM*,5
CC(=O)N(C1=C(N)C(=O)c2ccccc2C1=O)C(C)C,-12,4,4%,9.3µM*,13µM*,2
CCOC(=O)c1ccc(NCc2nc3ccccc3[nH]2)cc1,73*,-13,-17%,0%,16%,53*
COc1ccc(NC(=O)/C=C/c2cccc(Br)c2)cn1,55*,39,?,?,18%,27*
O=C(NCCc1ccccc1)c1cnc2ccccc2n1,106*,56,-8%,?,146%,32*
COc1ccc(-c2ccc(=O)n(CC(=O)Nc3ccc(OC)c(OC)c3)n2)cc1,.,+,.,.,.,.
CCCCN1CC(=O)N2[C@H]3c4ccc(OC)cc4OC[C@@H]3[C@H](c3ccccc3)[C@]2(C)C1=O,.,18,?,7.4µM*,2.1µM*,.
CC1=C(C(=O)OC2CCCCCCC2)C(c2cccc(O)c2)NC(=O)N1 (stereo not given),-5,43,9%,12%,-15%,-3
Cc1cc(C)cc(N=c2c([N+](=O)[O-])nn(-c3cccc(Cl)c3)n2O)c1,-8,4,?,3.7µM*,.,-4
CCn1cc(CN2CCC(C(=O)Nc3ccc(Oc4cccnc4)cc3)CC2)cn1,-19,?,.,12%,13µM*,-2
COC(=O)C1CN(C(=O)COc2ccccc2)c2ccccc2O1 (stereo not given),-3,-13,8%,?,-3%,1
NC(=S)NN=C1c2cc(OCCN3CCOCC3)ccc2-c2ccc(OCCN3CCOCC3)cc21,-13,.,4µM*,78%,3.3µM*,0
COc1ccc(NC(=O)CSc2nnnn2C2CCCC2)cc1,13,-28,-5%,209%,19%,19
CCCNc1ccc(-c2nc(-c3ccncc3)no2)cc1[N+](=O)[O-],.,5,.,.,.,.
